Laboratory results taken from PubChem BioAssay (NCI).
“And” between values parts separate entries of the source, which are not always exact repeats. Equal entries are not always repeated. The panel holds about 83,000 compounds, 20% with a hit somewhere; the sample as a whole holds those more often.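 A percent growth of 40 corresponds to 60% growth inhibition; 0 means no net growth; -100 means all cells died. Active threshold: below 10.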 The source made the active and inactive calls.

test system: MDA-MB-468 breast; test: NCI-60 one-dose screen, 48 h (100 = growth as untreated, 0 = no growth, -100 = all killed); conditions: 10 µM unless noted

SMILES	growth
C=C(C)[C@@H]1CC[C@]2(C(=O)NCCCN)CC[C@]3(C)[C@H](CC[C@@H]4[C@@]5(C)CC[C@H](O)C(C)(C)[C@@H]5CC[C@]43C)[C@@H]12	-19.9% [100 µM] (active)
N#Cc1ccc(C2C3=C(CCCC3=O)OC3=C2C(=O)c2ccccc2C3=O)cc1 (stereo not given)	-16.1% (active)
CNC(=O)c1cc(Oc2ccc3nc(NC(=O)Nc4ccc(C(F)(F)F)cc4)sc3c2)ccn1	49.9% (inactive)
Cc1ccc(-c2c3c(N)c4c(nc3nc3c2c(C)nn3-c2ccccc2)CCC4)cc1	53% (inactive)
Cc1c(O)cccc1O	117% (inactive)
Cc1ccccc1NC(=O)Cc1csc2[n+]1C(=O)/C(=C/c1ccc([N+](=O)[O-])cc1)S2	116% (inactive)
Cn1c(=O)c2nc(/C=C/c3ccccc3)c(=O)[nH]c2n(C)c1=S	103% (inactive)
CC(C)(C)c1ccc(S(=O)(=O)N[C@H]2CC[C@H]3[C@@H]4CCc5cc(O)c([N+](=O)[O-])cc5[C@H]4CC[C@]23C)cc1	99.9% (inactive)
COC(=O)C(Cc1ccccc1)n1cc(COc2nc(Cl)nc(Nc3ccc(Cl)cc3)n2)nn1 (stereo not given)	69.1% (inactive)
CCN(CC)CCc1nc(-c2ccccc2)no1	-1.63% (active) and 78.5% (inactive)
O=c1cc(CSc2nnc(SCc3cc(=O)oc4c3ccc3ccccc34)o2)c2ccc3ccccc3c2o1	110% (inactive)
CCOC(=O)c1ccccc1NC(c1ccccc1)c1ccc2cccnc2c1O (stereo not given)	8.19% (active)
CCN(CC)CCOc1ccc(/C(=C(\C)c2ccc(F)c(OC)c2)c2ccc(Cl)cc2)cc1	-15.7% (active)
COc1ccc(/C=C(\C#N)c2ccc(OC)cc2)cc1	7.49% (active)
COC(=O)C1(C)CCC[C@]2(C)[C@H]3C[C@H]4C(C(C)C)=C[C@]3(CC[C@@H]12)[C@H]1[C@@H]4[C@@H](OC(=O)c2ccco2)CC[C@@H]1OC(=O)c1ccco1 (stereo not given in full)	102% (inactive)
N#Cc1nc(-c2ccccc2)oc1N1CCC(CO)C1 (stereo not given)	92.5% (inactive)
COc1cc2c(cc1NC(=O)C(F)(F)F)-c1ccc(NC(=O)C(F)(F)F)cc1C2	58% (inactive)
C/C(=C(/c1ccccc1)c1ccc(OCC(O)CNCCN2CCOCC2)cc1)c1ccccc1 (stereo not given)	53.1% (inactive)

SMILES	growth
CCN(CC)CCNc1ncnc2c1cnn2-c1ccc(Cl)cc1	57.6% (inactive)
COc1ccc2[nH]cc(C(c3cc(F)cc(F)c3)c3c[nH]c4ccc(OC)cc34)c2c1	89.6% (inactive)
C[C@@H]1O[C@@H](O[C@@H]2C[C@H](c3ccc4c(c3O)C(=O)C3=C(C4=O)[C@@]4(O)C(=O)C[C@](C)(O)C[C@@]4(O)C=C3)O[C@H](C)[C@H]2O)CC[C@@H]1O[C@H]1C[C@@H](O)[C@H](O)[C@@H](C)O1	106% (inactive)
COc1cc(C2CC(c3ccc(Nc4ccnc5cc(Cl)ccc45)cc3)=NN2C=O)cc(OC)c1OC (stereo not given)	-7.9% (active)
CCN(CC)S(=O)(=O)c1ccc(S(=O)(=O)N2CCC[C@@H](C(=O)N3CCN(c4nc(C(C)C)no4)CC3)C2)cc1	12.4% (inactive)
COc1cc(C2c3cc(OC(C)=O)c(OC)cc3CC3C(=O)OCC32)ccc1OC(C)=O (stereo not given)	96% (inactive)
COc1ccc(/C=N\NC(=O)c2ccc3nc(-c4ccc(Br)cc4)[nH]c3c2)cc1	32.1% (inactive)
COc1cc(-c2nc3ccccc3[nH]2)ccc1OCc1nnc(-c2ccc(CC(C)C)cc2)o1	94.1% (inactive)
COc1ccc(Nc2nccc(Nc3ccc4[nH]ncc4c3)n2)cc1	44% (inactive)
C/C(=C(/c1ccc(Cl)cc1)c1ccc(OCCN2CCCCCC2)cc1)c1ccccc1	72.5% (inactive)
O=C(NCOC(O)C(Cl)(Cl)Cl)NCOC(O)C(Cl)(Cl)Cl (stereo not given)	106% (inactive)
CC1(C)N=C(N)N=C(N)N1c1cccc(CN)c1	84.8% (inactive)
Cc1cc(CSc2ccccc2C(=O)N2CC=C(c3ccccc3)CC2)on1	94.2% (inactive)
CCCCCCCCn1ccc2cc(NC(=O)CN3CCN(c4cc(C)nc(Cl)n4)CC3)ccc21	56.6% (inactive)
CCN(CC)C(=O)CCCCCn1c2ccccc2c2c3c(c4c5ccccc5[nH]c4c21)C(=O)N(O)C3=O	51.5% (inactive)
O=S1(=O)c2ccccc2Oc2ccccc21	96.4% (inactive)
CC(=O)Nc1ccc2oc(=O)ccc2c1	83% (inactive)
